The values that follow come from PubChem BioAssay (EPA / NIEHS).

By AC50 is commonly meant the concentration giving half of the maximal activity seen.

The source made the active and inactive calls. Rule for the calls: active = hit-call score of the fitted dose curve at least 0.9, where 1 is the maximum; inactive = score below 0.9.

Read-out in the experiment: solute carrier (SLCO1B1), SLCO1B1 (gene 10599)
Put plainly: LTEA_HepaRG_SLCO1B1: Life Technologies and Expression Analysis (LTEA) Assay for solute carrier (SLCO1B1) using HepaRG (AID 2283530). To be noted: mRNA level, 48 h; actives raise or lower the signal. On the procedure: LTEA_HepaRG is a cell based, multiplexed-readout assay that uses HepaRG, a human liver cell line, with measurements taken at 48 hours after chemical dosing on a 96-well plate.LTEA_HepaRG_SLCO1B1 is one of 102 assay component(s) measured in the LTEA HepaRG cell culture assay. It is a marker of NR mediated transport.Data from the assay component LTEA_HepaRG_SLCO1B1 was analyzed into 1 endpoint. This assay endpoint, LTEA_HepaRG_SLCO1B1, was analyzed with bidirectional fitting relative to DMSO as the negative control and baseline of activity. Using a type of inducible reporter, measures of mRNA induction for gain or loss-of-signal activity can be used to understand regulation of transcription factor activity. To generalize the intended target to other relatable targets, this assay endpoint is annotated to the transporter intended target family, where the subfamily is organic anion transporter.
A total of 1060 chemcials from the ToxCast library were tested in eight-point concentration-response experiments. Cell culture and cytotoxicity assays were conducted at Thermo Fisher Scientific's Custom Services facility (Madison, WI). A single lot of human HepaRG cells (Thermo Fisher Scientific, Frederick, MD) was used for the cell culture experiments. 96-well format collagen type I coated plates of human HepaRG cells were prepared using established methods. Briefly, cryopreserved HepaRG cells were thawed, plated at a density of approximately 100,000 cells/well in HepaRG Thaw, Plate, and General Purpose media (HPRG770, Thermo Fisher Scientific), and incubated for 48 hours. 0.5% DMSO was selected as vehicle control to balance the requisite need of DMSO in HepaRG cultures to maintain differentiation (for example, baseline metabolism, proportions of hepatocytes vs. cholangiocytes), while enabling further hepatic receptor pathway activation (for example, PXR and CAR) in response to chemical exposure. 48 hours after plating, the culture medium was replaced with HepaRG Serum-Free Incudtion Media. Cells were exposed to each test chemical in duplicate and maintained in CO2 incubators for another 48 hours. Chemical plates were thawed to room temperature and 200x concentrations of treatment groups were prepared. 8-point conentration-reponse curves were made with the highest exposure at 100 uM, followed by half-log dilutions, all in 0.5% DMSO. Each test plate contained variouse controls, induction positive controls (1mM phenobarbital), cytotoxicity positive controls ([…] aflatoxin B1), vehicle controls (0.5% DMSO), and total lysis controls (0.5% DMSO). Cell morphology images were taken using an Essen IncuCyte FLR automated microscope, with six 96-well plates imaged in about 24 minutes. Images were captured and exported and JPEG files. Spent culture media was transfered to black-well plates for the LDH assay, and remaining media was sorted at -80 C for later use. Cells were treated with RLT buffer and frozen until shipped for gene expression analysis. Total RNA was isolated from the cell suspension in 75 uL of Buffer RLT (Qiagen, Germantown, MD 20874) by Quintiles/Expression Analysis (Durham, NC) using a custom isolation procedure. Total RNA from each plate well was transferred to a preamplification plate. Fluidigm's 96.96 Dynamic ArrayTM (Fluidigm, Amsterdam, the Netherlands) technology was used for gene expression analyses by quantitative reverse transcription polymerase chain reaction (qRT-PCR, performed by Quintiles/Expression Analysis, Durham, NC)89. Standard TaqManTM Assays (Applied Biosystems/ThermoFisher Scientific, Foster City, CA) were used to assess the expression of 93 genes selected based on their selectivity and sensitivity to important hepatic receptors known to be modulated by environmental chemicals; importance in human hepatocyte functionality; and hepatotoxicity. […]
On to `CCOP(=O)(NC(C)C)Oc1ccc(SC)c(C)c1` (stereo not given), for which the call was inactive.
On the same count and under the same terms, then `COc1cc(OC)nc(Sc2cccc(Cl)c2C(=O)O)n1`, with “inactive”.
Regarding `C[Si](Cn1cncn1)(c1ccc(F)cc1)c1ccc(F)cc1`, the concentration at half-maximal activity (AC50) is 74.4 µM (active).
Turning to `CCCCOC(=O)[C@@H](C)Oc1ccc(Oc2ccc(C#N)cc2F)cc1`, the result was inactive.
Take `O=C(O)c1cc(Oc2ccc(C(F)(F)F)cc2Cl)ccc1[N+](=O)[O-]`: the call was inactive.
With `O=[N+]([O-])c1cc(C(F)(F)F)c(Cl)c([N+](=O)[O-])c1Nc1ncc(C(F)(F)F)cc1Cl`, the AC50 was 23.4 µM (active).
As to `C[N+]1(C)CCCCC1`, the molecule was classed as inactive.
Turning to `CCOP(=S)(OCC)Oc1ccc([N+](=O)[O-])cc1`, the molecule was called inactive.
Turning to `Cc1cc(C2CC2)nc(Nc2ccccc2)n1`, the outcome was inactive.
Still for that read-out and setting: then `Nc1nc(N)nc(NC2CC2)n1`, with “inactive”.
Still for that read-out and setting: the value for `CCOP(=S)(OCC)Oc1cc(C)nc(C(C)C)n1` was “inactive”.
As to `N#CSCSC#N`, the molecule was called inactive.
For the molecule `S=C1NCCN1`, the AC50 was 0.24 µM (active).
For `CCOP(=S)(OCC)Oc1ccc2c(C)c(Cl)c(=O)oc2c1`, the result was inactive.
With `CC1(C(=O)Nc2ccc(O)c(Cl)c2Cl)CCCCC1`, the call was inactive.
Same read-out and setting: the value for `CNc1cnn(-c2cccc(C(F)(F)F)c2)c(=O)c1Cl` was “inactive”; that for `CC(Oc1cccc(Cl)c1)C(=O)O` (stereo not given) was “inactive”.
On to `Nc1c(Cl)cc([N+](=O)[O-])cc1Cl`, for which the AC50 is 50 µM (active).
`CCOP(=O)(OCC)Oc1cc(C)nc(C(C)C)n1`: the result was inactive.
For the molecule `CCCOCC(=Nc1ccc(Cl)cc1C(F)(F)F)n1ccnc1`, the AC50 was 15.8 µM (active).
As to `CCOP(=O)(SC(C)CC)N1CCSC1=O` (stereo not given), the call was inactive.
For the molecule `CN(C)[C@@H]1C(=O)C(C(N)=O)=C(O)[C@@]2(O)C(=O)C3=C(O)c4c(O)cccc4[C@@](C)(O)[C@H]3[C@H](O)[C@@H]12`, the call was inactive.
Take `C=C(C)[C@H]1Cc2c(ccc3c2O[C@@H]2COc4cc(OC)c(OC)cc4[C@@H]2C3=O)O1`: the AC50 is 12.3 µM (active).
For `CSc1nnc(C(C)(C)C)c(=O)n1N`, the call was inactive.
Consider `CC1=NNC(=O)N(/N=C/c2cccnc2)C1`, for which the result was inactive.
On the same count and under the same terms, the value for `CCCCOC(=O)c1ccccc1C(=O)O` was “inactive”.
As for `FC(F)C(F)(F)OCC(Cn1cncn1)c1ccc(Cl)cc1Cl` (stereo not given), the AC50 was 70.4 µM (active).
With `CNC(=O)ON=C(C)SC`, the call was inactive.
The same measure, in the same setting: then `CC(=NC#N)N(C)Cc1ccc(Cl)nc1`, with “inactive”; and `CCc1cnc(C2=NC(C)(C(C)C)C(=O)N2)c(C(=O)O)c1` (stereo not given), with “inactive”; and `CCCSP(=O)(OCC)SCCC`, with “inactive”.
On the same count and under the same terms, then `CCCOc1nn(C(=O)NS(=O)(=O)c2ccccc2C(=O)OC)c(=O)n1C`, with “inactive”; and `COc1ccc(C(=CC(=O)N2CCOCC2)c2ccc(Cl)cc2)cc1OC`, with “inactive”; and `CCOP(=S)(OCC)SCCSCC`, with “inactive”.
`CCOC(=O)COc1cc(-c2nn(C)c(OC(F)F)c2Cl)c(F)cc1Cl`: the molecule was classed as inactive.
On the same count and under the same terms, then `CC(C1CC1)C(O)(Cn1cncn1)c1ccc(Cl)cc1` (stereo not given), with “inactive”; and `COP(=O)(OC)C(O)C(Cl)(Cl)Cl` (stereo not given), with “inactive”; and `COc1cccc(C(=O)NN(C(=O)c2cc(C)cc(C)c2)C(C)(C)C)c1C`, with “inactive”.
Same read-out and setting: the value for `COP(=O)(OC)SCn1c(=O)oc2cc(Cl)cnc21` was “inactive”; that for `Cc1ccn2nc(S(=O)(=O)Nc3c(F)cccc3F)nc2n1` was “inactive”.
